Activity calls are given as the source filed them.
Tests used:
[1] = binders of probe aFSTL3 on microarray, primary screen, stem cell growth factor project, biochemical, small-molecule microarray, fluorescence 635/667 (AID 1064); conditions: higher = more signal;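 also: measures binding of the biotinylated anti-FSTL3 antibody to printed compounds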
[2] = binders from COS7 lysate, DM2A8 probe, primary screen, torsin A project, cell lysate, small-molecule microarray, fluorescence 635/667 (AID 1065); conditions: higher = more signal, COS7 lysate expressing mutant human TOR1A
[3] = binders of probe aFGF2 on microarray, primary screen, stem cell growth factor project, biochemical, small-molecule microarray, fluorescence 635/667 (AID 1067); conditions: higher = more signal;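 also: measures binding of biotinylated aFGF2 protein to printed compounds on slides; z-score merges feature fluorescence and signal-to-noise across triplicate slides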
[4] = binders of probe aFGF10 on microarray, primary screen, stem cell growth factor project, biochemical, small-molecule microarray, fluorescence 635/667 (AID 1071); conditions: higher = more signal;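 also: score merges 667 nm spot intensity and signal to noise from triplicate slides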
[5] = molecular target: Neurogenic locus notch homolog protein 2 (Homo sapiens) (UniProt Q04721); experiment: Notch2 binders on small-molecule microarrays, primary screen, biochemical, small-molecule microarray, 635 nm fluorescence, stem cell growth factors (AID 1073); conditions: Notch2 binding, higher = more signal
Neurogenic locus notch homolog protein 2 (Homo sapiens), sequence (Q04721 whole entry, looked up, canonical isoform): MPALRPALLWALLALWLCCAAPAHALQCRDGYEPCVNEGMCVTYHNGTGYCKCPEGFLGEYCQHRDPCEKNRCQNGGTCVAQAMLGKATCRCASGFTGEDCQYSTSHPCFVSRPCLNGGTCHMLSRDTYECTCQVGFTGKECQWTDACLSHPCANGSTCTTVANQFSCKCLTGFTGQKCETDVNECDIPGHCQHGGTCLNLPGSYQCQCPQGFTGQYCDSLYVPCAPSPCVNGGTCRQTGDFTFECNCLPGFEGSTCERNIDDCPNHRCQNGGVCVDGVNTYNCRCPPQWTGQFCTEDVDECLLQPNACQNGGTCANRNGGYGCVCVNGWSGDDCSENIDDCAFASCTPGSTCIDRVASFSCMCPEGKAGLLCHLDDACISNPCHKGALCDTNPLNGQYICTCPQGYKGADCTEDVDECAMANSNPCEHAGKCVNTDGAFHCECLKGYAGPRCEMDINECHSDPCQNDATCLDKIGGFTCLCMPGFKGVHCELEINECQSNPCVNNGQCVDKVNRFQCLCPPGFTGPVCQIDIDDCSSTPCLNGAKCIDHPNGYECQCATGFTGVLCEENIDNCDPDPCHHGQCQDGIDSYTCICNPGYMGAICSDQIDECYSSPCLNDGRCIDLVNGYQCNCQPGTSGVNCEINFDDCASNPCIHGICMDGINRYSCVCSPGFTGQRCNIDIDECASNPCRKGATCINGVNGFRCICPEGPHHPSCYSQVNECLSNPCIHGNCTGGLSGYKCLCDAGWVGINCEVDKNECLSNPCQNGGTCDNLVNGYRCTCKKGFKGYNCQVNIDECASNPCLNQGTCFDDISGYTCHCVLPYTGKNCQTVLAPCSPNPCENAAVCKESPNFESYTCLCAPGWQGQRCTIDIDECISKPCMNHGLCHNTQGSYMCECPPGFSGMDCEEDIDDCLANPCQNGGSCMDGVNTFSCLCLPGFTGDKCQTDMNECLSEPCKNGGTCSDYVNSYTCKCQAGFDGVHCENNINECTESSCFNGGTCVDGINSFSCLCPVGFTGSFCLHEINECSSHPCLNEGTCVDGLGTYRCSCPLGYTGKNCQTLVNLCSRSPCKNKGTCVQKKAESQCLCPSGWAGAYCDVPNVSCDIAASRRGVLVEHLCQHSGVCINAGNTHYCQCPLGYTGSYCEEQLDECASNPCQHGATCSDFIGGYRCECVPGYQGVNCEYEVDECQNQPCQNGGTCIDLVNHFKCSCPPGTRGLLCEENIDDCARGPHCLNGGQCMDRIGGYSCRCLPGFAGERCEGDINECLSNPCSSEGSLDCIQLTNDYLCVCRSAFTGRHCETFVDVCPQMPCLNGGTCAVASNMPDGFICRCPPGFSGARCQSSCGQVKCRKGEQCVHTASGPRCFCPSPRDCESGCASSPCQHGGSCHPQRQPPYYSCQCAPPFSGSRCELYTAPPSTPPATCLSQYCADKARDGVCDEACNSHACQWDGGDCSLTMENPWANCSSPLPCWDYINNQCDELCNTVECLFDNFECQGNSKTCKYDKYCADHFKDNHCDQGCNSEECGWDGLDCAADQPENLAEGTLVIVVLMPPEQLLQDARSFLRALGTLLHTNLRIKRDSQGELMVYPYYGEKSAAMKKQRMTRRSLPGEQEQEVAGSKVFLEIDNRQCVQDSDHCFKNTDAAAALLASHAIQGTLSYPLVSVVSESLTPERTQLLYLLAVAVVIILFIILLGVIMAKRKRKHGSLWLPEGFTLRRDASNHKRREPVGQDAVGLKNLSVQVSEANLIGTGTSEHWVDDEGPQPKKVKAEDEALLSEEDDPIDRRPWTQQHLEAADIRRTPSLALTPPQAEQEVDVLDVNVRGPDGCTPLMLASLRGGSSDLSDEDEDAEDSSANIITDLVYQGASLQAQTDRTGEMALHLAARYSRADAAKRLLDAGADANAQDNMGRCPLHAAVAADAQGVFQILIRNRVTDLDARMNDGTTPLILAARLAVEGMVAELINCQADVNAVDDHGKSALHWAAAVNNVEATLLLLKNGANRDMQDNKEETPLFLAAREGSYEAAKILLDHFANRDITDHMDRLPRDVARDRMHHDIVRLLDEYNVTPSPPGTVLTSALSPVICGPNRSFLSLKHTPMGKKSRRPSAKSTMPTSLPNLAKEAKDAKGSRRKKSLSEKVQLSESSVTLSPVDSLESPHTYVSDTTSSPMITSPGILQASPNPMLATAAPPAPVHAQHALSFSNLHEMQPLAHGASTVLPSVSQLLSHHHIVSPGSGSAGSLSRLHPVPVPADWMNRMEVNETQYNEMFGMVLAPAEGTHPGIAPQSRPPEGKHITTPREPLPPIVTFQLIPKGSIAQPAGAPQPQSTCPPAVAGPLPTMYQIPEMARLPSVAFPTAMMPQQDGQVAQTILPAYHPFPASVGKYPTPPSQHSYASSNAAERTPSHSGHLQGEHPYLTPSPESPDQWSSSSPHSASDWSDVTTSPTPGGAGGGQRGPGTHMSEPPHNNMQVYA

[6] = molecular target: Pro-neuregulin-1, membrane-bound isoform (Homo sapiens) (UniProt Q02297); experiment: NRG1 binders on small-molecule microarrays, primary screen, psychiatric disease protein project, biochemical, small-molecule microarray, fluorescence 635/667 (AID 1075); conditions: NRG1 binding, 635 nm fluorescence, higher = more signal;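 also: score combines 667 nm spot fluorescence with signal to noise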
Pro-neuregulin-1, membrane-bound isoform (Homo sapiens), sequence (Q02297 whole entry, looked up, the tested form may be a part, canonical isoform): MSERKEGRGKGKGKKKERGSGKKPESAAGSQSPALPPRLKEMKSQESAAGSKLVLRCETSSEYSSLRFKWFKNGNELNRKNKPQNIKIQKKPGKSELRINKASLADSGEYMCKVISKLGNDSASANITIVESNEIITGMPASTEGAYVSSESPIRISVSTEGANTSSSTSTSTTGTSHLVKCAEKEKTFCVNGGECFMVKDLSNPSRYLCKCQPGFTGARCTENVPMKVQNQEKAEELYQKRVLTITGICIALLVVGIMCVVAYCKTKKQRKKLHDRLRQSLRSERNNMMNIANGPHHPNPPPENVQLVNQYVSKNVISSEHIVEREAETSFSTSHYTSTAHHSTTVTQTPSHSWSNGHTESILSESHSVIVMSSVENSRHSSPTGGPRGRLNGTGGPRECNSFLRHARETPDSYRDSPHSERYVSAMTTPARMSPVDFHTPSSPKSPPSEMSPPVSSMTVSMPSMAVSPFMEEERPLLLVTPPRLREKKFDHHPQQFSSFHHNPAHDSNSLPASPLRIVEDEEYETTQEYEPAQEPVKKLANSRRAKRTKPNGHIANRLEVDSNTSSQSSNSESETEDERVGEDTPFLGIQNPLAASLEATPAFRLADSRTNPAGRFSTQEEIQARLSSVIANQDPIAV

[7] = system: Neuregulin-1 EGF-like domain; experiment: binders of neuregulin-1 EGF-like domain, primary screen, biochemical, small-molecule microarray, 635 nm fluorescence (AID 1081); conditions: small-molecule microarray binding, higher = more signal;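 also: binding of the protein to compounds printed on small-molecule microarray slides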
[8] = FRG1 promoter luciferase signal modulators, primary screen, FRG1 inhibition for FSHD, cell-based, C2C12 myotubes, firefly/Renilla luciferase, luminescence (AID 1084); conditions: higher = more signal, called active from +8 up or from −8 down
[9] = binders of probe aFST on microarray, primary screen, stem cell growth factor project, biochemical, small-molecule microarray, fluorescence 635/667 (AID 1086); conditions: higher = more signal;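 also: score merges 667 nm fluorescence with signal-to-noise of each printed compound spot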
[10] = binders of probe aHhip on microarray, primary screen, stem cell growth factor project, biochemical, small-molecule microarray, fluorescence 635/667 (AID 1087); conditions: higher = more signal;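 also: score merges spot fluorescence at 667nm with spot signal to noise ratio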
[11] = system: PRMT1 (protein arginine N-methyltransferase 1); experiment: PRMT1 binders on small-molecule microarrays, primary screen, biochemical, small-molecule microarray, 635 nm fluorescence (AID 1088); conditions: small-molecule microarray binding, higher = more signal;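 also: binding of Prmt1 protein to compounds spotted on small-molecule microarray slides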
[12] = yeast growth modulation, basal conditions, primary screen, YJM789 clinical isolate, OD600, 24 h (AID 1089);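 also: growth of clinical yeast isolate S. cerevisiae YJM 789 seeded 1000 cells per well; test concentration not given here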; conditions: S. cerevisiae YJM789 growth, higher = more signal, called active from +8 up or from −8 down
[13] = fission yeast growth modulation, primary screen, strain 972, OD600, 24 h, no modulator (AID 1090);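 also: basal condition with compound alone and no growth modifier present; test concentration not given here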; conditions: S. pombe 972 growth, higher = more signal, called active from +8 up or from −8 down
[14] = S. cerevisiae growth modulation with rapamycin, primary screen, strain BY4716, OD600, 96 h (AID 1091); conditions: higher = more signal, called active from +8 up or from −8 down; also: test concentration not given here
[15] = molecular target: Torsin-1A-interacting protein 2 (Homo sapiens) (UniProt Q8NFQ8); experiment: LULL1 binders on small-molecule microarray, primary screen, cell lysate, human LULL1 lysate, 635/667 nm fluorescence (AID 1092); conditions: hLULL1 lysate binding, 635 nm fluorescence, higher = more signal;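 also: probe is lysate of COS7 cells overexpressing human LULL1; score merges per-feature 667 nm fluorescence with signal-to-noise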
Torsin-1A-interacting protein 2 (Homo sapiens), sequence (Q8NFQ8 whole entry, looked up): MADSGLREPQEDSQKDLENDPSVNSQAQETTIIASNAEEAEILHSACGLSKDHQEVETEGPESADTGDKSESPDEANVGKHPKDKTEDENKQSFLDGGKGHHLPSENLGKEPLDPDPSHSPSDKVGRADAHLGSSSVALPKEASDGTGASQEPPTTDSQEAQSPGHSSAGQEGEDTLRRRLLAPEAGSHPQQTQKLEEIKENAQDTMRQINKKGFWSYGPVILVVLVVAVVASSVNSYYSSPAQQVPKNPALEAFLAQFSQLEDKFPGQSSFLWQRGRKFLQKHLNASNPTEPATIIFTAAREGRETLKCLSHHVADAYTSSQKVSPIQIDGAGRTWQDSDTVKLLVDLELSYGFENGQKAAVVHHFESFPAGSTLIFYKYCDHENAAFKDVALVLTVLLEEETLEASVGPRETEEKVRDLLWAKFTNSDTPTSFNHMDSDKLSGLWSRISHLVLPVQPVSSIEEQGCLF

[16] = E. coli growth modulation, two-sided OD650, primary screen, E. coli filamentation project, strain DRC41, 24 h (AID 1093); conditions: OD650, 24 h, higher = more signal, called active from +8 up or from −8 down;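 also: MC1000 strain lacking acrAB efflux and sulA so SOS filamentation is blocked; test concentration not given here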
[17] = small-molecule microarray binders of probe aLefty2, primary screen, biochemical, biotinylated probe, 635/667 nm fluorescence (AID 1094); conditions: higher = more signal;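 also: score merges spot fluorescence near 667 nm with spot signal-to-noise ratio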
[18] = system: Noggin (protein binding on small-molecule microarray); experiment: Noggin binders on small-molecule microarray, primary screen, biochemical, 635/667 nm fluorescence (AID 1095); conditions: 635 nm fluorescence, higher = more signal;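 also: score merges 667 nm feature fluorescence with signal to noise over triplicate slides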
[19] = molecular target: Neurogenic locus notch homolog protein 3 (Homo sapiens) (UniProt Q9UM47); experiment: NOTCH3 binders on small-molecule microarray, primary screen, biochemical, 635/667 nm fluorescence (AID 1096); conditions: NOTCH3 binding, 635 nm fluorescence, higher = more signal
[20] = small-molecule microarray binders of probe aEGFR, primary screen, biochemical, biotinylated probe, 635/667 nm fluorescence (AID 1097); conditions: higher = more signal;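 also: probe is a biotinylated anti-EGFR antibody binding compounds printed on slides; score combines fluorescence near 667 nm and signal to noise of each spot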

Compound | composite z-score [1] | composite z-score [2] | composite z-score [3] | composite z-score [4] | composite z-score [5] | composite z-score [6] | composite z-score [7] | z-score [8] | composite z-score [9] | composite z-score [10] | composite z-score [11] | z-score [12] | z-score [13] | z-score [14] | composite z-score [15] | z-score [16] | composite z-score [17] | composite z-score [18] | composite z-score [19] | composite z-score [20]
NC(=O)NCC#Cc1ccc2c(c1)[C@]1(C(=O)N2)[C@H](C(=O)N2CCN(c3ncccn3)CC2)[C@H]2C(=O)O[C@H](c3ccccc3)[C@H](c3ccccc3)N2[C@@H]1c1ccc(O)cc1 | -0.141 | 0.143 | -0.0328 | 0.861 | 1.17 | 0.575 | 0.664 | 0.234 (inactive) | 1.1 | 0.141 | 1.33 | 0.541 (inactive) | -0.281 (inactive) | 0.971 (inactive) | 0.828 | -0.653 (inactive) | 0.109 | 0.517 | 1.08 | 0.0283
CC(C)N1C(=O)C[C@@](C(=O)O)(c2ccc([N+](=O)[O-])cc2)[C@H]1c1ccc(CO)cc1 | 1 | 0.208 | -0.031 | 0.117 | -0.436 | 0.425 | 1.04 | 0.161 (inactive) | -0.322 | 0.0373 | 1.01 | 0.548 (inactive) | -0.996 (inactive) | -0.265 (inactive) | 2.72 | 1.27 (inactive) | 0.0511 | -1.13 | 0.0599 | -0.158
COC(=O)[C@]1(CCS(=O)(=O)c2ccccc2)N=C(c2ccc(OCCCO)cc2)O[C@@H]1c1ccccc1N=[N+]=[N-] | 0.48 | 0.619 | 0.136 | 0.898 | 1.53 | 1.79 | 1.37 | 1.89 (inactive) | 1.15 | 0.0102 | 1.54 | 0.764 (inactive) | -2.44 (inactive) | 35.7 (active) | 3.23 | -1.29 (inactive) | 0.346 | 1.22 | 1.04 | 0.6
CC(C)[Si]1(C(C)C)OCc2cc(-c3ccc(-c4ccc(Cl)c(Cl)c4)o3)nc(-c3ccccc3)c21 | 0.695 | -0.464 | -0.147 | -0.818 | -1.65 | 0.314 | -0.914 | -0.358 (inactive) | -0.774 | -0.134 | -0.715 | 0.0932 (inactive) | -1.39 (inactive) | 0.265 (inactive) | -1.75 | -0.184 (inactive) | -0.0803 | -0.401 | -0.444 | -0.316
CCC1=C2CN(Cc3ccccc3)[C@@H](C(=O)Cc3ccccc3)C2C=CCC1 (stereo not given in full) | -0.317 | -0.756 | -0.0909 | 0.083 | -0.227 | 0.271 | 0.441 | -1.02 (inactive) | 0.0633 | -0.0994 | -0.279 | -0.273 (inactive) | -2.18 (inactive) | -0.728 (inactive) | 2.47 | 0.673 (inactive) | -0.164 | 0.751 | 0.841 | -0.177
CC#CCO[Si](C#Cc1ccccc1)(C(C)C)C(C)C | 0.393 | -0.688 | -0.187 | -0.279 | 1.34 | -0.878 | -0.665 | 0.289 (inactive) | -0.217 | -0.134 | -0.877 | -1.72 (inactive) | -19.5 (active) | -1.86 (inactive) | -0.669 | -0.304 (inactive) | -0.135 | 0.709 | 0.231 | -0.203
C=CCNC(=O)[C@H]1[C@@H]2C(=O)O[C@@H](c3ccccc3)[C@@H](c3ccccc3)N2[C@@H](c2ccccc2OCCO)[C@]12C(=O)N(C(=O)OCCOC)c1ccc(C#CC3(O)CCCCCC3)cc12 | -0.192 | 0.281 | 0.0376 | 0.434 | 0.776 | 1.04 | 1.2 | -2.54 (inactive) | 0.339 | 0.0176 | 1.56 | -0.22 (inactive) | -0.444 (inactive) | 4.93 (inactive) | 3.1 | 1.31 (inactive) | -0.0499 | 0.592 | 0.759 | -0.0455
C=CC[C@@H](OC(=O)Nc1ccc(OC)cc1)c1ccc(O)c(F)c1 | 0.93 | 0.141 | -0.141 | -0.97 | -1.43 | 0.952 | 1.13 | 6.36 (inactive) | -0.535 | -0.216 | 0.349 | -23.4 (active) | -20.3 (active) | -2.74 (inactive) | 2.09 | 0.92 (inactive) | -0.146 | -0.488 | -0.6 | -0.241
COC(=O)[C@@]1(Cc2ccc(OC)cc2)[C@H]2c3cc(C(=O)N(C)C)n(Cc4ccc(C)o4)c3C[C@H]2CN1C(=O)c1ccccc1 | 0.429 | -0.342 | 0.0807 | 0.423 | 1.61 | 1.85 | 1.24 | -0.472 (inactive) | 1.16 | 1.48 | 0.549 | -0.529 (inactive) | 0.805 (inactive) | 0.0527 (inactive) | 3.6 | 0.527 (inactive) | 0.347 | -0.263 | 0.916 | 0.229
NCCCCCNC(=O)[C@H]1C[C@H]2C(=O)N3CCC[C@H]3C(=O)N2[C@H]1c1cccc(OCCO)c1 | 1.46 | 0.161 | -0.0448 | 0.179 | -0.0052 | 1.52 | 1.43 | 1.91 (inactive) | 0.534 | 0.0873 | 1.56 | 0.372 (inactive) | -1.53 (inactive) | 0.674 (inactive) | 3.15 | 0.0425 (inactive) | 0.767 | -0.321 | 0.0389 | 0.102
CCCCC(O)C1C=CC2C(=O)N(C)C(=O)C2N1N(c1ccccc1)c1ccccc1 (stereo not given) | 0.555 | 1.3 | 0.0748 | 0.0636 | 1.14 | 1.25 | 0.999 | 0.667 (inactive) | 0.701 | 0.0497 | 1.56 | -0.0289 (inactive) | 0.483 (inactive) | 0.251 (inactive) | 3.1 | -1.8 (inactive) | -0.0441 | -0.0371 | 1.1 | 0.111

— PubChem BioAssay
